Some structures have more than one record in an assay (separate samples or runs), and their calls can disagree. Active and inactive are the calls of the source. How the source made its calls: active means hit-call score of the fitted dose curve at least 0.9, where 1 is the maximum; inactive means score below 0.9.
experiment: ATG_PXRE_CIS: Attagene CIS-FACTORIAL HepG2 Assay for human Pregnane X Receptor Element (PXRE) (AID 2282957); details: HepG2 Attagene CIS-FACTORIAL PXRE reporter, mRNA; actives raise or lower the signal
Procedure: ATG_CIS is a cell-based, multiplexed-readout assay that uses HepG2, a human liver cell line, with measurements taken at 24 hours after chemical dosing in a 24-well plate.ATG_PXRE_CIS is one of 52 assay component(s) measured or calculated from the ATG_CIS assay. It is designed to make measurements of mRNA induction, a form of inducible reporter, as detected with fluorescence intensity signals by Reverse transcription polymerase chain reaction (RT-PCR) and Capillary electrophoresis technology.Data from the assay component ATG_PXRE_CIS was analyzed into 1 assay endpoint. This assay endpoint, ATG_PXRE_CIS, was analyzed with bidirectional fitting relative to DMSO as the negative control and baseline of activity. Using a type of inducible reporter, measures of mRNA for gain or loss-of-signal activity can be used to understand the reporter gene at the transcription factor-level as they relate to the gene NR1I2. Furthermore, this assay endpoint can be referred to as a primary readout, because this assay has produced multiple assay endpoints where this one serves a reporter gene function. To generalize the intended target to other relatable targets, this assay endpoint is annotated to the nuclear receptor intended target family, where the subfamily is non-steroidal.
Human liver HepG2 cells are transiently transfected with multiple reporter transcription units (MRTUs) in 6-well plates using FuGene 6 reagent (Roche; 3 ml FuGene/1 mg DNA). The MRTU constructs are regulated by a cis-regulating element (promoter). […] A major difference between the CIS and TRANS system is that in CIS activities of endogenous TFs are measured, whereas the TRANS assay evaluates changes in activities of exogenous, chimeric NR-Gal4 proteins. […] At the end of 24 hour incubation, total RNA was isolated using TriZol reagent (Invitrogen). The isolated RNA is then reverse-transcribed using oligo(dT) primer and Mo-MLV reverse transcriptase (Invitrogen) with DNAse I (Ambion) treatment for 30 min. The one-tenth of the produced cDNA was amplified by PCR using Taq DNA polymerase (Invitrogen) and two reporter sequence-specific primers. The PCR products were fluorescently labeled by primer extension with 6-arboxyfluorescein (6-FAM) 5'-labeled reporter sequence-specific primer (2 min at 95 C, 20 s at 68 C and 10 min at 72 C) and these products were digested with 5U of HpaI (New England Biolabs) for 2h at 37 C. The fragments were purified using Qiaquick PCR columns (Qiagen), analyzed on an ABI 3130xL genetic analyzer (Applied Biosystems) with peak positions identified by using a set of X-rhodamine (ROX)-labeled MapMarker1000 molecular weight standards (BioVentures). The raw capillary electrophoresis data was processed using Attagraph software (Attagene).

SMILES	AC50	outcome
COc1ccccc1O	69.3 µM (active)	
COc1ccc(C(C)=O)cc1		inactive
CCC(C)(CCCC(C)C)OC(C)=O (stereo not given)		inactive
CCCCCC#CC(=O)OC	20.2 µM (active)	
C=CCCCCCCCCC(=O)OCC		inactive
CCCCCCCCCCCCCCCCCC(=O)OCCCCCCCCCCCCCC(C)C	46.9 µM (active)	
ClCCOCCOCCCl		inactive
CCCCCCCCCCO[C@@H]1O[C@H](CO)[C@@H](O)[C@H](O)[C@H]1O		inactive
CCCO	85.4 µM (active)	
CCCCCCCOC(C)=O	31 µM (active)	
COc1cc(OC)c2ccc(=O)oc2c1		inactive
C1COCO1		inactive
OC[C@H]1O[C@@H](O[C@H]2[C@H](O)[C@@H](O)[C@H](O)O[C@@H]2CO)[C@H](O)[C@@H](O)[C@H]1O		inactive
C[N+](C)(C)CCO		inactive
CC(=O)OC/C=C(C)/C=C/C=C(C)/C=C/C1=C(C)CCCC1(C)C	0.426 µM (active)	
CCCC1CCC(=O)CC1	27.6 µM (active)	
C=CC(=O)OCC(CO)(COC(=O)C=C)COC(=O)C=C		inactive
OC[C@@H](O)[C@H](O)[C@@H](O)[C@@H](O)CO	37.2 µM (active)	
Brc1cc(Br)cc(Br)c1	100 µM (active)	

SMILES	AC50	outcome
FC(F)(F)c1ccc(Cl)c(Cl)c1	27.9 µM (active)	
O=C1CCCCCCCCCCCC(=O)OCCO1		inactive
CC(C)C(=O)c1ccccc1		inactive
CC(C)=CC(=O)O	99.5 µM (active)	
CC(CO)c1ccccc1 (stereo not given)		inactive
O=C(O)c1ccccc1O		inactive
CCCCCCCCCCCCOCCOS(=O)(=O)O	14.2 µM (active)	
CCOC(=O)CC(C)C		inactive
CC1=CCC(=C(C)C)CC1	5.48 µM (active)	
C#C[C@]1(O)CC[C@H]2[C@@H]3CCc4cc(O)ccc4[C@H]3CC[C@@]21C	3.19 µM (active) [middle of 4 runs]	inactive
CCCCCC1CCC(=O)O1 (stereo not given)		inactive
O=C(O)c1cccc(Cl)n1		inactive
C=CC(O)CCCCC (stereo not given)		inactive
Cc1cccc(C)c1	34.4 µM (active)	
CCCCCCCCCCCCN1CCOCC1		inactive
C[C@]12CC[C@@H]3c4ccc(O)cc4CC[C@H]3[C@@H]1CC[C@@H]2O	5.88 µM (active) [middle of 4 runs]	inactive
CN(C)c1ccc(C=O)cc1		inactive
CCCCCCCC(=O)N(C)C	42.4 µM (active)	
CC1(C)CC(N)CC(C)(CN)C1 (stereo not given)		inactive

Source: PubChem BioAssay (EPA / NIEHS)
